# Results: the supplement of paper PMC10981050
# Values joined by “and” are separate entries in the source; they are usually repeats but may differ in a detail not shown here. Identical values can stand only once. Counter-ions that a name gives are not always drawn.
# Tests used:
# Assay in all cases: cell viability relative to vehicle control; higher = less cytotoxic
# Details in all cases: 10 µM
# [1] = tested on: K562
# Outline: (§1)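 Four leukaemia lines, as CRISPR-edited mutant clones and isogenic wild-type clones, were tested against Selleck bioactive, kinase and epigenetic probe libraries after removal of identity-inconsistent compounds. Cells were exposed to a single 10 µM dose for 48 h, and CellTiter-Glo luminescence was then read. Viability was calculated relative to the on-plate vehicle control.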
# [2] = tested on: MARIMO
# Outline: as §1
# [3] = tested on: MOLM14
# Outline: as §1
# [4] = tested on: OCI-AML2
# Outline: as §1
Structure (SMILES),cell viability ([1]; SRSF2 genotype: SRSF2 P95H/wt),cell viability ([1]; SRSF2 genotype: SRSF2 wt/wt) [%],cell viability ([2]; SRSF2 genotype: SRSF2 P95H/wt) [%],cell viability ([2]; SRSF2 genotype: SRSF2 wt/wt) [%],cell viability ([3]; SRSF2 genotype: SRSF2 P95H/wt) [%],cell viability ([3]; SRSF2 genotype: SRSF2 wt/wt) [%],cell viability ([4]; SRSF2 genotype: P95H/wt) [%],cell viability ([4]; SRSF2 genotype: wt/wt) [%]
CCNc1nc(Nc2cc(F)c(C(=O)N3CCOCC3)cc2OC)ncc1C(F)(F)F,102% and 98.9%,99.2,93.3,109,90,103,87.8,93.7
c1ccc2[nH]c(-c3cscn3)nc2c1 [Thiabendazole],105% and 101%,106,98.8,103,97.8,99,93.6,105
NCCCC[C@@H]1NC(=O)[C@@H](Cc2ccccc2)NC(=O)[C@H](CC(=O)O)NC(=O)CNC(=O)[C@H](CCCN=C(N)N)NC1=O [Cyclo (-RGDfK)],98.8% and 104%,103,98.6,103,98.5,101,108,118
O=C(O)c1cccnc1Nc1cccc(C(F)(F)F)c1 [Niflumic acid],97.2% and 100%,94.6,94.1,97.8,93.8,98.5,101,104
CC1(C)CC[C@]2(C)CC[C@]3(C)C(=CC[C@@H]4[C@@]5(C)CC[C@@H](O)[C@](C)(C(=O)O)[C@@H]5CC[C@]43C)[C@@H]2C1,97.6% and 95.5%,97.8,97.8,108,102,103,94.4,96.1
CCCCCCCCCCCCN1CCCCCC1=O [Laurocapram],82.4% and 87.5%,93.1,80.5,86.3,80.8,90.8,70.4,73.7
CN1CCc2nc(C(=O)N[C@@H]3C[C@@H](C(=O)N(C)C)CC[C@@H]3NC(=O)C(=O)Nc3ccc(Cl)cn3)sc2C1 [Edoxaban],98.2% and 93.3%,92.5,95.7,102,99.4,95.6,92.9,100
O=C(O)c1ccc(Br)c(O)c1 [4-Bromo-3-hydroxybenzoic acid],105% and 104%,104,100,110,100,107,99.3,108
CCOC(=O)C1=C[C@]2(CC)CCCN3CCc4c(n1c1ccccc41)[C@@H]32 [Vinpocetine (Cavinton)],93.6% and 101%,95.6,96.5,110,101,101,89.5,101
Cc1cn([C@H]2O[C@@H](CO)[C@H](O)[C@H]2F)c(=O)[nH]c1=O [Clevudine (Levovir)],91.2% and 95.1%,99.5,91.2,92.2,101,97.9,99.6,88.1
Cc1ccc(C=O)o1 [5-Methyl furfural],104%,95.7,99.8,94.2,99.1,101,103,103
Cc1c[nH]c2nc(Nc3ccc(N4CCN(C)CC4)c(F)c3)nc(-c3cccc(CC#N)c3)c12,11.7% and 1.85%,4.64,4.43,2.84,0.86,0.46,0.41,4.1
CC(=O)Nc1ccc(C(=O)Nc2ccccc2N)cc1 [CI994 (Tacedinaline)],59.2% and 64.7%,66,37.9,41.3,31.6,25.8,24.3,30
O=C(O)Cc1cccc2ccccc12 [Potassium 1-Naphthaleneacetate],92.5% and 95.9%,97,97.4,97.8,90.8,95.4,103,98.8
Cc1c(O)c(=O)ccn1C [Deferiprone],96.7% and 92.2%,93.6,90.6,102,87,93.9,90.5,96.3
COc1cc2c(Nc3ccc(NC(=O)c4ccccc4)cc3)ncnc2cc1OCCCN1CCOCC1,67.2% and 92%,79.4,62.5,72,17.9,10.3,16.4,22.1
C[C@H]1COc2c(N3CCN(C)CC3)c(F)cc3c(=O)c(C(=O)O)cn1c23 [Levofloxacin (Levaquin)],95.5% and 83.8%,87.5,90.4,101,95.2,88,87.3,88.3
COC(=O)c1ccc2c(C(=Nc3ccc(N(C)C(=O)CN4CCN(C)CC4)cc3)c3ccccc3)c(O)[nH]c2c1 [Nintedanib (BIBF 1120)],1.02% and 0.94%,2.25,39,34.4,2.6,4.94,0.94,5.1
Cn1cc(-c2[nH]c3cc(NC(=O)[C@H](N)C4CCCCC4)cc4c3c2C=NNC4=O)cn1,2.84% and 6.35%,4.41,32.7,26.9,0.83,0.37,5.09,8.02
O=c1nc(N2CCOCC2)oc2c(-c3cccc4c3sc3ccccc34)cccc12,92.3% and 93.3%,90.1,93.2,102,82.6,81.6,75.1,80.3

Structure (SMILES),cell viability ([1]; SRSF2 genotype: SRSF2 P95H/wt),cell viability ([1]; SRSF2 genotype: SRSF2 wt/wt) [%],cell viability ([2]; SRSF2 genotype: SRSF2 P95H/wt) [%],cell viability ([2]; SRSF2 genotype: SRSF2 wt/wt) [%],cell viability ([3]; SRSF2 genotype: SRSF2 P95H/wt) [%],cell viability ([3]; SRSF2 genotype: SRSF2 wt/wt) [%],cell viability ([4]; SRSF2 genotype: P95H/wt) [%],cell viability ([4]; SRSF2 genotype: wt/wt) [%]
C[C@@H]1COCCN1c1cc(-c2ccnn2C)c2ccnc(-c3ccn[nH]3)c2n1,8.97% and 14.2%,10.6,17.3,26.6,19.1,9.25,15,17.1
COC(=O)c1ccco1 [Methyl furan-2-carboxylate],108% and 99.5%,113,101,99.5,107,110,111,115
CO/N=C(\C(=O)N[C@@H]1C(=O)N2C(C(=O)OC(C)OC(C)=O)=C(COC(N)=O)CS[C@H]12)c1ccco1 (stereo not given in full) [Cefuroxime axetil],103% and 102%,96.2,99.6,104,101,107,111,105
COc1cc(O)c(CC=C(C)C)c2c1C(=O)CC(c1ccc(O)cc1)O2 (stereo not given) [Isoxanthohumol],83.1% and 81.6%,78.3,94.3,82.2,94.7,97.7,93.7,93
Cc1ccccc1N=Nc1ccc(NC(=O)c2ccnn2C)c(C)c1,84.3% and 77.9%,88,82.3,87.2,102,95,73.1,74.5
C[C@@H](Nc1nc(N[C@H](C)C(F)(F)F)nc(-c2cccc(Cl)n2)n1)C(F)(F)F [Vorasidenib (AG-881)],91.3% and 90.9%,84.7,88.3,105,89,85.3,104,98.3
CO[C@H]1C[C@@H]2CC[C@@H](C)[C@@](O)(O2)C(=O)C(=O)N2CCCC[C@H]2C(=O)O[C@H]([C@H](C)C[C@@H]2CC[C@H](n3cnnn3)[C@H](OC)C2)CC(=O)[C@H](C)/C=C(\C)[C@@H](O)[C@@H](OC)C(=O)[C@H](C)C[C@H](C)/C=C/C=C/C=C/1C [Zotarolimus (ABT-578)],67.9% and 74.2%,66.1,77,76.9,60.8,56.5,64.2,61.1
CCc1nc(C(N)=O)c(Nc2ccc(N3CCC(N4CCN(C)CC4)CC3)c(OC)c2)nc1NC1CCOCC1 [Gilteritinib (ASP2215)],89% and 85.7%,91.4,40.9,40.6,4.58,8.89,14.3,21.3
O=c1cc(N2CCOCC2)oc2c(-c3cccc4c3sc3ccccc34)cccc12,89.7% and 97.5%,88.3,93,87.3,60.5,51.9,52.5,66.4
COc1cc(O)c2c(c1)C(=O)c1cc(C)cc(O)c1C2=O [Rheochrysidin (Physcione)],96.9% and 101%,95.5,98.4,111,102,103,92.5,102
CCN(CCO)CCCOc1ccc2c(Nc3cc(CC(=O)Nc4cccc(F)c4)[nH]n3)ncnc2c1 [Barasertib (AZD1152-HQPA)],70.7% and 93.2%,81,73.2,68.2,13.9,7.61,29.1,36.6
Cc1c(C)c2c(c(C)c1O)CCC(C)(CCCC(C)CCCC(C)CCCC(C)C)O2 (stereo not given) [Vitamin E],96.5% and 100%,108,106,104,105,104,106,100
COc1ccnc(C[S+]([O-])c2nc3cc(OC(F)F)ccc3[nH]2)c1OC (stereo not given) [Pantoprazole sodium],98.7% and 96.7%,95.9,97,101,96.5,97.3,95.7,104
CC(=O)/N=c1/sc(S(N)(=O)=O)nn1C [Methazolamide],109% and 102%,95.2,106,111,98.5,102,100,105
N[C@@H]1CN(c2c(F)cc3c(=O)c(C(=O)O)cn([C@@H]4C[C@@H]4F)c3c2Cl)CC12CC2 [Sitafloxacin hydrate],103% and 104%,91.9,104,105,105,103,102,107
COc1cccc(CCc2ccccc2OCC(CN(C)C)OC(=O)CCC(=O)O)c1 (stereo not given) [Sarpogrelate hydrochloride],90.3% and 96%,92.4,84.3,89.3,88.1,102,96.9,100
CC[C@H]1OC(=O)[C@H](C)[C@@H](O[C@H]2C[C@@](C)(OC)[C@@H](O)[C@H](C)O2)[C@H](C)[C@@H](O[C@@H]2O[C@H](C)C[C@H](N(C)C)[C@H]2O)[C@](C)(O)C[C@@H](C)C(=O)[C@H](C)[C@H]2OC(=O)O[C@@]21C [Erythromycin Cyclocarbonate],101% and 103%,92.5,98.3,101,104,99.5,99,101
CCC(CC)n1ccc2c(C(=O)NCc3c(C)cc(C)[nH]c3=O)cc(C#N)cc21,107% and 101%,95.5,103,112,100,100,95,102
O=c1[nH]cnc2ccccc12 [4-Hydroxyquinazoline],99.8% and 93.6%,96.8,93.8,92.2,106,95.5,99.6,92.6
Cc1c(C(=O)C=Cc2ccccc2)[n+](=O)c2ccccc2n1[O-] [Quinocetone],72.1% and 60%,74.1,62.2,63.8,56.5,62.6,62.7,68.6
